Source: PubChem BioAssay (National Center for Advancing Translational Sciences (NCATS))
HP1b binding inh = HP1-beta chromodomain-methylated histone interaction inhibition; AlphaScreen HP1-beta / biotin-H3K9me3 peptide binding; Potency, µM (series often up to 114 µM), actives largely listed as inhibitors; hit rate 0.56% among 390,000; also: nearly all actives have a fitted effect of over 70% in size
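Compound inhibition of the preformed complex between 50 nM HP1-beta and 50 nM biotinylated H3K9me3 peptide was read by AlphaScreen. Buffer was PBS pH 7.4 with 0.01% Tween-20. Incubations ran 30 min at room temperature, with 10 ug/mL donor/acceptor beads.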
BAZ2B inh = inhibitors of human BAZ2B bromodomain; Q9UIF8; AlphaScreen BAZ2B-H3K14Ac peptide displacement; Potency, µM (doses to about 114 µM), actives largely listed as inhibitors; hit rate 4.4% among 360,000; also: nearly all actives have a fitted effect of over 60% in size
Target sequence (Q9UIF8 whole entry, looked up): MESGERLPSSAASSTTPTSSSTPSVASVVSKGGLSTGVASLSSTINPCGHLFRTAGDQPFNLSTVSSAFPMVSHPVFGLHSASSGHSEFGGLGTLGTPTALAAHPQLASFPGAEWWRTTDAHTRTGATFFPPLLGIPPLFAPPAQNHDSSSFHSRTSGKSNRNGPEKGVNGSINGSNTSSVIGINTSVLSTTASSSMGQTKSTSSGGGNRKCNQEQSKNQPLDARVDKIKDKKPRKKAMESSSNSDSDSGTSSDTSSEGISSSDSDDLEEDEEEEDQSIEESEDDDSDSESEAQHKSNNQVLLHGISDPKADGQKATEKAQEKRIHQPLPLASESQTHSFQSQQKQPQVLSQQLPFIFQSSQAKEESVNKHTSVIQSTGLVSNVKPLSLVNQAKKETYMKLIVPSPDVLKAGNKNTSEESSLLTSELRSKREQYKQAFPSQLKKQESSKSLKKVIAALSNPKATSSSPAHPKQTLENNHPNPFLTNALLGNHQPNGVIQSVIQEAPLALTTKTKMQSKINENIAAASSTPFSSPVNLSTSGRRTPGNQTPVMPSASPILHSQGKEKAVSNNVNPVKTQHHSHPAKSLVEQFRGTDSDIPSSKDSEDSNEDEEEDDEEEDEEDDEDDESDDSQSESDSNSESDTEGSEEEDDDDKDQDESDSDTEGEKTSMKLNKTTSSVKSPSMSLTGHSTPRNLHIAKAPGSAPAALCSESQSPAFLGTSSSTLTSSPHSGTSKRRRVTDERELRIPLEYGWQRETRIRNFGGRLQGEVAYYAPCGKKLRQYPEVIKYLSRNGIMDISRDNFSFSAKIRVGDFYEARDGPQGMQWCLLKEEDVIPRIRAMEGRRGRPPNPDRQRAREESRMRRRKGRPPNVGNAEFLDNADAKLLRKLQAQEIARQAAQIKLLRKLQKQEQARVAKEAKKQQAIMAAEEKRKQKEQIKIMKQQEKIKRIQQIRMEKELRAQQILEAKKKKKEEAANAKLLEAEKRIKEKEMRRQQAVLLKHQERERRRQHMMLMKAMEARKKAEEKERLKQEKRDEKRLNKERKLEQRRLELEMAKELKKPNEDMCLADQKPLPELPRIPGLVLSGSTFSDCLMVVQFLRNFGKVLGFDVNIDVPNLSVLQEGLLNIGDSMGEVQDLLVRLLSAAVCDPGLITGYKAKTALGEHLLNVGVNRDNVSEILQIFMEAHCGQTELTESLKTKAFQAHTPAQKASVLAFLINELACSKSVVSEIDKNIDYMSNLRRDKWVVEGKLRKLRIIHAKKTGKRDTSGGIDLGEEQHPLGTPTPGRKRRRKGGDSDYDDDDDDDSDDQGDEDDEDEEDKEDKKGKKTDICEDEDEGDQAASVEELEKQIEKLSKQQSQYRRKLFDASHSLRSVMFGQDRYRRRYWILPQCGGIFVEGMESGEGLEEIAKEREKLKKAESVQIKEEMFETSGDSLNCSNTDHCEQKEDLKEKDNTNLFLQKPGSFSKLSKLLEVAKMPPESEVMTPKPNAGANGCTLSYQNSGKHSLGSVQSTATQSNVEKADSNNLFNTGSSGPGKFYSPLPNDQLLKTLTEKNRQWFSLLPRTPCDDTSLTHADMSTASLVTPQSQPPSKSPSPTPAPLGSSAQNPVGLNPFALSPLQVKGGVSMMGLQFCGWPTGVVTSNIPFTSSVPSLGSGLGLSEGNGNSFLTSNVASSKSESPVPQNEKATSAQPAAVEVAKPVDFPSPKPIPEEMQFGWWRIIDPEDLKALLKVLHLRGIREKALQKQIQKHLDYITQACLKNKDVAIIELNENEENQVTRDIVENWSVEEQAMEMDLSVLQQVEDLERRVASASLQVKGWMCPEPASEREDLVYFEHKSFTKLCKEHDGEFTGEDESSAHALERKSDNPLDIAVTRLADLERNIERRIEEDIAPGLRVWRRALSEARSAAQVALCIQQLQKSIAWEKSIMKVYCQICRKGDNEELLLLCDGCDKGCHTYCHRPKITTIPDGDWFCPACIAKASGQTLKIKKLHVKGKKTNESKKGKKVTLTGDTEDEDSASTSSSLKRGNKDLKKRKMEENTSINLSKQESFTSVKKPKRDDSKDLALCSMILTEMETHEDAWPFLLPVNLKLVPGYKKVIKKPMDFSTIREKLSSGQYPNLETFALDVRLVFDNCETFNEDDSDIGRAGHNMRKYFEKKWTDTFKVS
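AlphaScreen luminescence quantifies BAZ2B engagement of H3K14Ac peptide; the protein and biotinylated peptide are both at 50 nM final, buffer PBS pH 7.4 with 0.01% Tween-20, all steps at room temperature.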
JMJD2A Tudor = blocks the human JMJD2A Tudor domain; O75164; AlphaScreen JMJD2A-Tudor / H3K4me3 peptide binding; Potency, µM (highest dose often 114 µM), usual class: inhibitors; hit rate 4.4% among 390,000; AID 504339; also: nearly all actives have a fitted effect of over 50% in size
Sfp inh = Sfp phosphopantetheinyl transferase inhibition; Biochemical Sfp PPTase activity, qHTS; Potency, µM, actives largely listed as inhibitors; Q9F4F7; hit rate 3.5% among 310,000; AID 1490;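 also: the enzyme is Sfp with the accession as filed and its product quenches rhodamine fluorescence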
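After 15 min at room temperature with compound, 15 nM Sfp received 5 uM rhodamine-CoA plus 12.5 uM BHQ-2-ybbR (50 mM Hepes pH 7.6, 10 mM MgCl2). Rate came from the fluorescence difference over 30 min, ex 525/em 598 nm.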
TDP1 inh = inhibitors of human tyrosyl-DNA phosphodiesterase TDP1 | Potency, µM (series often up to 130 µM), actives largely listed as inhibitors | AID 485290 | recombinant TDP1, AlphaScreen DNA substrate cleavage | Q9NUW8 | hit rate 0.28% among 350,000; also: nearly all actives have a fitted effect of over 40% in size
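Recombinant human Tdp1 (E. coli-expressed, 1 nM final) preincubated with compounds 15 min at room temperature, then 5'-biotin/3'-phosphotyrosine-FITC DNA substrate (15 nM final) added for 5 min. AlphaScreen beads (10 ug/ml final) added 10 min; cleavage lowers signal.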
G9a block = blocks human histone lysine methyltransferase G9a. hit rate 8.8% among 350,000. Potency, µM (titrated, usually from 102 µM), usual class: inhibitors. G9a H3K9 monomethylation, AlphaScreen, 2 h; also: nearly all actives have a fitted effect of over 75% in size
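Chemiluminescent proximity detection of H3K9 monomethylation, read after 10 min bead incubation in the dark. Reaction: 20 nM G9a, 500 nM biotin-H3K9 peptide, 20 uM SAM cofactor, 2 h, room temperature, following 15 min enzyme-compound preincubation.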
Numbers stand for hits; - = inactive; ? = inconclusive; . = not tested or not shown; [ ] = dose if it differs, or a comment. In the library only some 12% were active in any assay of this set; here they are far more common. Calls follow the shape of the dose curve; as a rule, active = well fitted curve in the direction sought with a large enough effect; inconclusive = small, poorly fitted or top-dose-only effect, or another doubt; inactive = no such curve, though single readings can be large; an effect the other way counts as inactive or inconclusive.

SMILES	HP1b binding inh	BAZ2B inh	JMJD2A Tudor	Sfp inh	TDP1 inh	G9a block
O=C(Nc1ccc(S(=O)(=O)Nc2cnc3ccccc3n2)cc1)c1ccc(Br)o1	-	-	-	-	-	45µM
O=C(NNc1ccccc1[N+](=O)[O-])Nc1ccccc1	-	?	-	-	-	?
O=S(=O)(c1ccccc1F)N(Cc1ccco1)Cc1nnc(-c2ccccc2Br)o1	-	-	-	-	-	79.4µM
CC(NC(=O)CSc1nnc(CC(=O)Nc2ccc(Cl)c(Cl)c2)n1C)c1ccccc1 (centres undefined)	-	?	-	-	-	12.6µM
CCOC(=O)CCCN1C(=O)CCn2nc(-c3cn(C)c4ccccc34)cc21	-	-	-	.	-	-
Cc1ccccc1-c1nccc(-n2ccnc2)n1	.	.	.	56.2µM	.	.
CC1(C)CC(=O)c2sc(NC(=O)c3ccc4ncsc4c3)nc2C1	-	-	-	50µM	-	?
Cc1c(C)n(CCN(C)C)c2ncnc(NCc3ccccc3)c12	-	-	-	-	.	?
COc1cc(O)c(C(CCN2CCCCC2)c2ccc(N(C)C)cc2)c(OC)c1 (centres undefined)	?	?	39.8µM	-	-	?
COc1cccc(CN2CCC(Oc3ccc(C(=O)NCc4ccccn4)cc3)CC2)c1O	-	-	-	-	.	-[12.7 µM]
CC(C)(C)c1ccc(S(=O)(=O)/C=C/C#N)cc1	.	.	.	.	-	0.95µM
Cn1c(SCC(=O)c2ccc(F)cc2)nnc1-c1ccccc1Br	-	-	-	.	-	-
CC(=O)c1cccc(Nc2nc(-c3cccc(C)c3)nc3ccccc23)c1	-	-	-	.	.	7.08µM
Cc1ccc(CNC(=O)c2ccc(CS(=O)Cc3ccccc3Cl)o2)cc1 (centres undefined)	-	-	-	-	-	-
O=C1N/C(=C/c2ccsc2)C(=O)N1c1ccccc1	-	-	-	-	-	.
Cc1ccc(C(=O)N/C(=C\c2ccc(-c3ccccc3[N+](=O)[O-])o2)C(=O)NCCCN(C)C)cc1	-	?	?	-	.	50µM
Cc1ccc(C(=S)NCS(=O)(=O)c2ccc(C)cc2)cc1	-	?	?	?	-	40µM
COc1ccc(OC)c2c1cc(C(=O)N[C@@H](Cc1ccccc1)C(=O)O)n2C	-	-	-	-	.	?
C=CCN(C)CCCCCCOc1ccc(C(=O)c2ccc(Br)cc2)c(F)c1	.	.	.	?	-	.
CCOC(=O)c1c(NC(=O)c2cc(-c3ccccc3OC)on2)sc(C)c1C	?	-	-	.	-	2.8µM
CCOc1ccc(/C=N/NC(=O)c2cc(-c3cccn3C)n[nH]2)cc1	-	-	-	-	-	-
Oc1cccc(/C=N/N2CCN(C3c4ccccc4-c4ccccc43)CC2)c1	?	?	40µM	-	-	?
Cc1ccc(S(=O)(=O)/N=S(/c2ccccc2)C(C)C)cc1 (centres undefined)	?	-	-	17.8µM	-	4.47µM
CCOC(=O)/C(C#N)=C1\C(=O)N(Cc2ccccc2)c2ccccc21	14µM	35µM	20µM	35µM	.	.
CC(C)c1nc2ccc(C(=O)NCc3ccccc3Br)cc2o1	-	-	-	.	-	-
SMILES	HP1b binding inh	BAZ2B inh	JMJD2A Tudor	Sfp inh	TDP1 inh	G9a block
Cc1cccc(OCCCCCn2ccnc2)c1	?	50µM	3.2µM	-	-	32µM
Cc1cc(NC(=O)CSc2nnc(C3COc4ccccc4O3)o2)no1 (centres undefined)	-	50.1µM	-	-	-	?
Cc1c(C#N)c(NC(=O)CCl)n(Cc2cccs2)c1C	-	-	-	-	-	50.1µM
c1ccc(-n2c(-c3ccco3)nnc2-c2ccco2)cc1	-	-	-	-	-	-[12.7 µM]
CN(C)c1ccc(NC(=O)c2sc(SCC(=O)Nc3nccs3)nc2N)cc1	?	40µM	?	-	-	?
O=[N+]([O-])c1ccc2[nH]c3c(c2c1)CCCC3	-	?	?	-	-	39.8µM
Fc1cc(F)cc(-c2oncc2-c2nnnn2-c2ccccc2)c1	-	-	79µM	-	-	-
CCN(CC)c1ccc(/C=C2\C(=O)N(c3nnc(C)c(=O)[nH]3)N=C2C)cc1	-	8.91µM	20µM	10µM	-	50.1µM
COc1ccccc1NC(=O)Nc1ccc(C(N)=O)cc1	-	-	-	-	-	-
C=CCc1ccc(OCC(O)CN2CCc3ccccc3C2)c(OC)c1 (centres undefined)	-	-	-	-	.	.
O=C(COc1ccccc1Cl)Nc1ccc(OCc2cc(=O)n3ccsc3n2)cc1	-	-	-	.	-	-
CCCc1cc(=O)[nH]c(SCC(=O)NC2CC2)n1	-	.	-	.	-	.
O=c1[nH]c2cc3c(cc2cc1C(c1nnnn1Cc1ccccc1)N1CCCCCC1)OCCO3 (centres undefined)	-	-	-	-	-	14µM
COc1ccc(OC)c2sc(N3CCN(C(=O)c4ccc5ncsc5c4)CC3)nc12	?	?	?	.	-	40µM
Cc1ccccc1Cn1c(CN2CCCC(C)C2)nc2c1c(=O)n(C)c(=O)n2C (centres undefined)	-	.	-	.	-	-
CCOc1ccc(S(=O)(=O)N2CCN(S(=O)(=O)c3ccc(C)c(C)c3)CC2)cc1	-	-	-	-	.	-
CCC1=NN(C(=O)c2ccccc2O)C(O)(c2ccccc2)C1 (centres undefined)	-	50.1µM	7.08µM	-	-	-
O=C(COc1ccccc1)NCC(c1ccco1)N1CCN(c2ccccc2)CC1 (centres undefined)	-	-	?	.	.	45µM
Cc1ccc(SCCCCN2CCNCC2)cc1	-	39.8µM	11.2µM	50.1µM	-	8.91µM
COc1ccccc1NC(=O)COC(=O)CCC1CCCC1	-	.	-	.	.	.
COc1ccc(CNc2ccccn2)c(O)c1	-	-	-	-	.	.
O=C(CN1C(=O)CSC1=O)Nc1ccc(N2CCOCC2)cc1	-	-	-	-	-	16µM
CCOc1ccc(/C=C2/SC(=S)N(n3c(C)ccc3C)C2=O)cc1	14µM	11µM	22µM	-	-	10µM
CCOc1ccc(-n2nc3cc(C)c(N)cc3n2)cc1	-	?	-	-	.	.
COc1ccc2ccccc2c1CN1CCSCC1	?	56µM	45µM	?	.	.
CC(NC(=O)c1cccs1)C(S)c1ccccc1 (centres undefined)	-	-	-	-	-	-
CC(C)C1CC(CCNCc2ccc3c(c2)OCO3)(c2ccccc2)CCO1 (centres undefined)	-	-	-	-	.	-
O=C(CN1CCN(Cc2ccccc2)CC1)N/N=C/c1cccs1	-	?	-	-	-	-
CC(NC(=O)COC(=O)c1ccc([N+](=O)[O-])o1)c1ccccc1 (centres undefined)	-	.	-	.	-	.
CCN1C(=NCCN2CCOCC2)N[C@@H](CCc2ccccc2)C(C(=O)OC)=C1C	.	-	.	-	.	-[12.7 µM]
